Reference: PubChem BioAssay AID540321 (Johns Hopkins Ion Channel Center, 2011)
The source made the active and inactive calls.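 Rule for the calls: active = Inhibition of the Kir2.1 potassium channel over 30% at some tested dose, plus a fitted dose response curve; inactive = no Kir2.1 inhibition at any dose, or no curve fitted.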

biological target: Inward rectifier potassium channel 2 (Mus musculus) (UniProt P35561); experiment: Kir2.1 channel inhibition, specificity check, SAR follow-up, selectivity assay for KCNK9 inhibitor project, cell-based, FluxOR thallium flux, CRC round 2 (AID 540321); conditions: Kir2.1-expressing cells; series mostly up to 30 µM
Sequence (P35561 whole entry, looked up): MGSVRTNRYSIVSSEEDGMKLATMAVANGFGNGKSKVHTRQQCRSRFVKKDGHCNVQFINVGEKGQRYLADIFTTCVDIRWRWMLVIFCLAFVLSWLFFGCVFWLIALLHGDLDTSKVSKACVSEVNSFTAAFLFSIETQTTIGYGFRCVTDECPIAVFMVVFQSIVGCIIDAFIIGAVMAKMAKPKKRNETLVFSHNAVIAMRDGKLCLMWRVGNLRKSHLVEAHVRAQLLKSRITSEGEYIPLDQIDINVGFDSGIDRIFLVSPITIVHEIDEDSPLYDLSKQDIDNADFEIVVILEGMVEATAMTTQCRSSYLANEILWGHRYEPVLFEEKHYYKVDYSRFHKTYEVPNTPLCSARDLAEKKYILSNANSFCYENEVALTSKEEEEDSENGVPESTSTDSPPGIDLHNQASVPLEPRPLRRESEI

outcome, inactive:
CCOc1ccccc1NC(=O)c1cccc(NC(=O)C2CC2)c1
COc1ccccc1NC(=O)c1cccc(NC(=O)c2ccccc2C(F)(F)F)c1
Cc1cccc(C(=O)Nc2cccc(NC(=O)c3ccc(C(C)(C)C)cc3)c2)c1
Cc1cccc(C(=O)Nc2cccc(NC(=O)c3ccc(N(C)C)cc3)c2)c1
COc1ccccc1C(=O)Nc1cccc(NC(=O)c2ccccc2C(C)C)c1
Cc1cccc(C(=O)Nc2cccc(NC(=O)C3CCCCC3)c2)c1
COc1ccccc1NC(=O)c1cccc(NC(=O)c2ccccc2OC)c1
CC(C1CC2CCC1C2)n1c(-c2cccc(Cl)c2)n[nH]c1=S (stereo not given)
COc1ccccc1C(=O)Nc1cccc(NC(=O)c2ccccc2)c1
CCOc1ccccc1NC(=O)c1cccc(C(=O)NC2CCCC2)c1
CCOc1ccccc1NC(=O)c1cccc(NC(=O)c2ccccc2C(F)(F)F)c1
CC(C1CC2CCC1C2)n1c(-c2ccoc2)n[nH]c1=S (stereo not given)
COc1ccc(C(=O)Nc2cccc(NC(=O)c3cccc(C)c3)c2)cc1
Cc1cccc(C(=O)Nc2cccc(NC(=O)c3ccccc3C(C)C)c2)c1
O=C(Nc1cccc(NC(=O)c2ccco2)c1)c1ccccc1
COc1cccc(C(=O)Nc2cccc(NC(=O)c3ccccc3)c2)c1
CCOc1ccccc1NC(=O)c1cccc(NC(=O)c2ccccc2OC(F)(F)F)c1
COc1cccc(OC)c1C(=O)Nc1cccc(NC(=O)c2cccc(C)c2)c1
O=C(Nc1cccc(NC(=O)c2ccncc2)c1)c1ccccc1
COc1ccccc1C(=O)Nc1cccc(NC(=O)c2cccc(C)c2)c1
CCOc1ccccc1NC(=O)c1cccc(NC(=O)c2ccccc2OC)c1
COc1ccccc1NC(=O)c1cccc(NC(=O)C2CCCC2)c1
O=C(Nc1cccc(NC(=O)C2CCCCC2)c1)c1ccccc1
CC(C1CC2CCC1C2)n1c(-c2ccccc2Cl)n[nH]c1=S (stereo not given)
Cc1cccc(C(=O)Nc2cccc(NC(=O)c3ccccc3OCC(C)C)c2)c1
CCOc1ccccc1NC(=O)c1cccc(NC(=O)c2ccc(C(F)(F)F)cc2)c1
O=C(Nc1cccc(NC(=O)c2ccccc2C(F)(F)F)c1)c1ccccc1
CCOc1ccccc1NC(=O)c1cccc(NC(=O)c2ccc(OC)cc2)c1
Cc1cccc(C(=O)Nc2cccc(NC(=O)c3cccc(C)c3)c2)c1
Cc1ccccc1-c1n[nH]c(=S)n1C(C)C1CC2CCC1C2 (stereo not given)
CCOc1ccccc1NC(=O)c1cccc(NC(=O)c2cccc(Cl)c2)c1
Cc1cccc(C(=O)Nc2cccc(NC(=O)c3ccccc3C(F)(F)F)c2)c1
COc1ccccc1-c1n[nH]c(=S)n1C(C)C1CC2CCC1C2 (stereo not given)
Cc1cccc(-c2n[nH]c(=S)n2C(C)C2CC3CCC2C3)c1 (stereo not given)
Cc1cccc(S(=O)(=O)Nc2cccc(NC(=O)c3ccccc3)c2)c1
